# Assay results as given in PubChem BioAssay.
# Values joined by “and” are separate entries in the source; they are usually repeats but may differ in a detail not shown here. Equal values may be shown once. Active and inactive are the calls of the source.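 How the source made its calls, unless noted: active means normalized viability below 100% at a tested concentration; inactive means the rest.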
# How the values were obtained:
# [1] = viability loss with induced miR-34 in A549 – imaging, A549 dox-inducible miR-34, nuclei and caspase counts, primary screen (AID 1347080;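 active means compounds whose cell count with miR-34 switched on is under 0.7 times the count with it off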); settings: A549 miR-34 inducible, Hoechst nuclei count, 48 h
# [2] = MELAS cybrid and Rieske KO viability enhancers – cell-based, MELAS cybrids, Rieske KO mouse fibroblasts, CellTiter-Glo, primary screen (AID 1508586;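 active means mean z-score across replicates of 1.96 or higher in either the MELAS or the Rieske mutant cell line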;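 further: z relative to plate mean and SD of compound and empty wells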); settings: low glucose
# [3] = drug combination growth inhibition, ovarian cancer – cell-based, oncology-focused library, rucaparib conditional, profiling panel (AID 1508598); settings: patient-derived ovarian cancer cells, CellTiter-Glo viability, 144 h, stronger effect = lower value
# [4] = growth inhibition, single agent or in combination, cell-based, chromothripsis tumors, cisplatin or BGB combos (AID 1671449; in the data active means inhibition above about 80%;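 further: cells exposed for 96 hours; 0% = vehicle DMSO and 100% = killing by high DMSO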); settings: LFS_MB_P medulloblastoma cells
# [5] = growth inhibition, single agent and combos, cell-based, chromothripsis tumors, cisplatin or BGB combos (AID 1671450; in the data active means inhibition above about 80%;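 further: cells exposed to compound for four days; 0% = vehicle DMSO and 100% = cell killing by high DMSO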); settings: HDN33 neuroblastoma cells, stronger effect = higher value
# [6] = growth inhibition, single agents and combos, ICB984, cell-based, cisplatin or BGB combos, synergistic combos for chromothripsis tumors (AID 1671451; call rule not given here;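 further: cells exposed for 96 hours before readout; 0% = vehicle DMSO and 100% = killing by high DMSO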); settings: ICB984 medulloblastoma cells, drug combinations, stronger effect = higher value
# [7] = growth inhibition, single agents and combos, LFS_MB_1R, cell-based, cisplatin or BGB combos, synergistic combos for chromothripsis tumors (AID 1671452; in the data active means inhibition above about 80%;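 further: cells exposed for 96 hours before readout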); settings: LFS_MB_1R medulloblastoma cells, stronger effect = higher value
# [8] = growth inhibition, single agents and combos, HTB85, cell-based, BGB or cisplatin IC20 combos, synergistic combos for chromothripsis tumors (AID 1671453; in the data active means inhibition above about 80%;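 further: cells exposed for 96 hours before readout; 0% = vehicle DMSO and 100% = high DMSO killing control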); settings: HTB85 osteosarcoma cells, drug combinations, stronger effect = higher value
# [9] = growth inhibition, single agents and combos, CRL2098, cell-based, BGB or cisplatin IC20 combos, synergistic combos for chromothripsis tumors (AID 1671454; in the data active means inhibition above about 80%;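 further: cells exposed for 96 h before readout; 0% = vehicle DMSO and 100% = killing by high DMSO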); settings: CRL2098 osteosarcoma cells, drug combinations, stronger effect = higher value
# [10] = growth inhibition, single agents and combos, HD-MB03, cell-based, BGB or cisplatin IC20 combos, synergistic combos for chromothripsis tumors (AID 1671455; in the data active means inhibition above about 83%;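 further: 0% = vehicle DMSO and 100% = high DMSO as cytotoxic control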); settings: HD-MB03 medulloblastoma cells, stronger effect = higher value
# [11] = growth inhibition, single agents and combos, UWB1.289, cell-based, BGB or cisplatin combos, synergistic combos for chromothripsis tumors (AID 1671456; in the data active means inhibition above about 80%;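 further: cells exposed to compound for four days; 0% = vehicle DMSO and 100% = killing by high DMSO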); settings: UWB1.289 ovarian carcinoma cells, stronger effect = higher value
# [12] = growth inhibition, single agents and combos, LFS_MB_2R, cell-based, cisplatin combos, synergistic combos for chromothripsis tumors (AID 1671457; in the data active means inhibition above about 80%;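 further: cells exposed to compound for four days before readout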); settings: LFS_MB_2R medulloblastoma cells, stronger effect = higher value
# [13] = growth inhibition, MDA-MB-436, cell-based, BGB or cisplatin combos, synergistic combos for chromothripsis tumors (AID 1671458; call rule not given here;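 further: cells exposed for 96 hours; 0% = vehicle DMSO and 100% = killing by high DMSO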); settings: MDA-MB-436 breast carcinoma growth inhibition, drug combinations, stronger effect = higher value
# [14] = UWB1.289_BRCA1 ovarian cancer growth, cell-based, BGB or cisplatin combinations (AID 1671459; in the data active means inhibition above about 80%); settings: UWB1.289 BRCA1 ovarian carcinoma, drug combinations, stronger effect = higher value
# [15] = BT084 cell growth, single and combined drugs, ICGC_MB145, cisplatin and BGB IC40 combos (AID 1671461; in the data active means inhibition above about 80%;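 further: cells exposed to drugs for 96 hours; 0% = vehicle DMSO and 100% = high DMSO full killing control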); settings: BT084 medulloblastoma cells, drug combinations, stronger effect = higher value
# [16] = RCMB18 cell growth, single agent and combined, cisplatin and BGB IC40 combos (AID 1671462; in the data active means inhibition above about 80%;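 further: cells exposed to compound for four days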); settings: RCMB18 medulloblastoma cells, stronger effect = higher value
# [17] = CRL1545 cell growth, single agent and combined, cisplatin and BGB IC20 combos (AID 1671464; in the data active means inhibition above about 80%;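 further: cells exposed to compound for 96 hours before readout; 0% = vehicle DMSO and 100% = high DMSO killing control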); settings: CRL1545 osteosarcoma cells, stronger effect = higher value
# [18] = measured here: combination with BGB IC40, at 0.05 µM
# [19] = measured here: with BGB IC20 combination, at 0.5 µM
# [20] = measured here: with cisplatin IC20 combination, at 0.5 µM
# [21] = measured here: combination with cisplatin, at 0.5 µM
# [22] = measured here: combination with cisplatin, at 5 µM
compound,measurement,setting,value
CCOC(=O)NCCCC(=O)NCCc1ccccc1,fold change,"[1]; stronger effect = lower value, cell number ratio, induced over uninduced",0.978 (inactive)
same,fold change,[1]; measured here: relative caspase fold change +Dox/-Dox,0.408
same,cell count,"[1]; measured here: total cells with miR-34 induction, stronger effect = lower value",8950
same,cell count,[1]; measured here: total cells without miR-34 induction,9150
same,z-score,"[2]; MELAS cybrid survival, CellTiter-Glo 48 h, stronger effect = higher value",-0.307 (inactive)
same,z-score,"[2]; Rieske KO mouse fibroblast survival, CellTiter-Glo 72 h",0.919
same,viability,"[3]; at 0.000305 µM, OCI-C5x cells, with rucaparib 10 µM, 100% = cells with rucaparib alone",123% (inactive)
same,viability,"[3]; at 0.000305 µM, OCI-C5x cells, without rucaparib",98.5% (active)
same,viability,"[3]; at 0.000305 µM, OCI-P5x cells, with rucaparib 20 µM, 100% = cells with rucaparib alone",93.8% (active)
same,viability,"[3]; at 0.000305 µM, OCI-P5x cells, without rucaparib",94.2% (active)
same,viability,"[3]; at 0.00122 µM, OCI-C5x cells, with rucaparib 10 µM, 100% = cells with rucaparib alone",108% (inactive)
same,viability,"[3]; at 0.00122 µM, OCI-C5x cells, without rucaparib",102% (inactive)
same,viability,"[3]; at 0.00122 µM, OCI-P5x cells, with rucaparib 20 µM, 100% = cells with rucaparib alone",95.3% (active)
same,viability,"[3]; at 0.00122 µM, OCI-P5x cells, without rucaparib",93.4% (active)
same,viability,"[3]; at 0.00488 µM, OCI-C5x cells, with rucaparib 10 µM, 100% = cells with rucaparib alone",111% (inactive)
same,viability,"[3]; at 0.00488 µM, OCI-C5x cells, without rucaparib",110% (inactive)
same,viability,"[3]; at 0.00488 µM, OCI-P5x cells, with rucaparib 20 µM, 100% = cells with rucaparib alone",92.7% (active)
same,viability,"[3]; at 0.00488 µM, OCI-P5x cells, without rucaparib",96.6% (active)
same,viability,"[3]; at 0.0195 µM, OCI-C5x cells, with rucaparib 10 µM, 100% = cells with rucaparib alone",116% (inactive)
same,viability,"[3]; at 0.0195 µM, OCI-C5x cells, without rucaparib",115% (inactive)
same,viability,"[3]; at 0.0195 µM, OCI-P5x cells, with rucaparib 20 µM, 100% = cells with rucaparib alone",93.3% (active)
same,viability,"[3]; at 0.0195 µM, OCI-P5x cells, without rucaparib",94.2% (active)
same,viability,"[3]; at 0.0781 µM, OCI-C5x cells, with rucaparib 10 µM, 100% = cells with rucaparib alone",110% (inactive)
same,viability,"[3]; at 0.0781 µM, OCI-C5x cells, without rucaparib",108% (inactive)
same,viability,"[3]; at 0.0781 µM, OCI-P5x cells, with rucaparib 20 µM, 100% = cells with rucaparib alone",94.7% (active)
same,viability,"[3]; at 0.0781 µM, OCI-P5x cells, without rucaparib",99.6% (active)
same,viability,"[3]; at 0.313 µM, OCI-C5x cells, with rucaparib 10 µM, 100% = cells with rucaparib alone",117% (inactive)
same,viability,"[3]; at 0.313 µM, OCI-C5x cells, without rucaparib",106% (inactive)
same,viability,"[3]; at 0.313 µM, OCI-P5x cells, with rucaparib 20 µM, 100% = cells with rucaparib alone",88.9% (active)
same,viability,"[3]; at 0.313 µM, OCI-P5x cells, without rucaparib",104% (inactive)
same,viability,"[3]; at 1.25 µM, OCI-C5x cells, with rucaparib 10 µM, 100% = cells with rucaparib alone",118% (inactive)
same,viability,"[3]; at 1.25 µM, OCI-C5x cells, without rucaparib",111% (inactive)
same,viability,"[3]; at 1.25 µM, OCI-P5x cells, with rucaparib 20 µM, 100% = cells with rucaparib alone",89.5% (active)
same,viability,"[3]; at 1.25 µM, OCI-P5x cells, without rucaparib",99.1% (active)
same,viability,"[3]; at 5 µM, OCI-C5x cells, with rucaparib 10 µM, 100% = cells with rucaparib alone",116% (inactive)
same,viability,"[3]; at 5 µM, OCI-C5x cells, without rucaparib",109% (inactive)
same,viability,"[3]; at 5 µM, OCI-P5x cells, with rucaparib 20 µM, 100% = cells with rucaparib alone",83.3% (active)
same,viability,"[3]; at 5 µM, OCI-P5x cells, without rucaparib",89.3% (active)
same,inhibition,"[4]; at 0.5 µM, stronger effect = higher value",-22.5% (inactive) and -16.6% (inactive)
same,inhibition,"[4]; measured here: combination with BGB IC20, at 0.005 µM",-34.5% and -4.15%
same,inhibition,"[4]; measured here: combination with BGB IC40, at 0.005 µM",74.6% and -15.4%
same,inhibition,[4]; [18],-17.3% and -8.02%
same,inhibition,"[4]; measured here: combination with cisplatin, at 0.5 µM, stronger effect = higher value",-12.8% and -32.3%
same,inhibition,"[4]; measured here: combination with cisplatin, at 5 µM, stronger effect = higher value",-34.9% and -31.3%
same,inhibition,"[5]; BGB combo, at 5 µM",-65.3% and -26.9%
same,inhibition,[5]; at 0.5 µM,-38.5% (inactive) and -17.7% (inactive)
same,inhibition,"[5]; cisplatin combo, at 5 µM",-63.5% and -31.2%
same,inhibition,[5]; [19],-39.2% and -23.4%
same,inhibition,[5]; [20],-28% and -17.7%
same,inhibition,"[5]; single agent, at 5 µM",-54.8% and -22.1%
same,inhibition,"[6]; BGB IC20 combo, at 0.005 µM",-37.9% and -8.12%
same,inhibition,"[6]; BGB IC40 combo, at 0.005 µM",-29.1% and -31.3%
same,inhibition,"[6]; BGB IC40 combo, at 0.05 µM",-30% and -50.9%
same,inhibition,[6]; at 0.5 µM,-27.9% (inactive) and -27.3% (inactive)
same,inhibition,"[6]; cisplatin combo, at 0.05 µM",-36.7% and -56.9%
same,inhibition,"[6]; cisplatin combo, at 0.5 µM",-28.4% and -31.6%
same,inhibition,"[6]; cisplatin combo, at 5 µM",-21.8% and -22.7%
same,inhibition,"[6]; measured here: 5 uM single agent, at 5 µM",-34% and -5.68%
same,inhibition,[7]; at 0.5 µM,-35.7% (inactive) and -30.1% (inactive)
same,inhibition,[7]; [18],-32.7% and -26.4%
same,inhibition,[7]; [21],-69.3% and -37.1%
same,inhibition,[7]; [22],-41.3% and -32.8%
same,inhibition,[8]; at 0.5 µM,-20.7% (inactive) and -9.16% (inactive)
same,inhibition,"[8]; measured here: with BGB IC20, at 0.5 µM",-7.26% and 6.66%
same,inhibition,"[8]; measured here: with BGB IC20, at 5 µM",-10.7% and -19.1%
same,inhibition,"[8]; measured here: with cisplatin IC20, at 0.5 µM",-27.1% and -24.2%
same,inhibition,"[8]; measured here: with cisplatin IC20, at 5 µM",18% and -25.8%
same,inhibition,"[8]; single agent, at 5 µM",-17.5% and -2.77%
same,inhibition,[9]; at 0.5 µM,-89.4% (inactive) and -48.9% (inactive)
same,inhibition,"[9]; measured here: combination with BGB at IC20, at 0.5 µM",-73.5% and 13.5%
same,inhibition,"[9]; measured here: combination with cisplatin at IC20, at 0.5 µM",-117% and -69.6%
same,inhibition,[10]; at 0.5 µM,-22.5% (inactive) and -0.04% (inactive)
same,inhibition,"[10]; measured here: combo with BGB at IC20, at 0.5 µM",-19.9% and -14.2%
same,inhibition,"[10]; measured here: combo with cisplatin at IC20, at 0.5 µM",-31.5% and 17.9%
same,inhibition,[11]; at 0.5 µM,-19.7% (inactive) and -14.9% (inactive)
same,inhibition,"[11]; measured here: inhibition with BGB combination, at 0.05 µM",-30.7% and -21.8%
same,inhibition,"[11]; measured here: inhibition with cisplatin combination, at 0.05 µM",-28.1% and -20.9%
same,inhibition,[12]; at 0.5 µM,-12.3% (inactive) and -24.7% (inactive)
same,inhibition,[12]; [21],-9.92% and -32%
same,inhibition,[12]; [22],-15.4% and -22.8%
same,inhibition,[13]; at 0.5 µM,-30.7% (inactive) and -10.1% (inactive)
same,inhibition,"[13]; measured here: BGB combination, at 0.5 µM",-24.7% and -2.6%
same,inhibition,"[13]; measured here: BGB combination, at 5 µM",-6.13% and -14.1%
same,inhibition,"[13]; measured here: cisplatin combination, at 0.5 µM",-47% and -19.2%
same,inhibition,"[13]; measured here: cisplatin combination, at 5 µM",-39.2% and -16.3%
same,inhibition,"[14]; BGB combination, concentration series, at 5 µM",-32.5% and 1.48%
same,inhibition,[14]; at 0.5 µM,-24.6% (inactive) and -10.6% (inactive)
same,inhibition,"[14]; cisplatin combination, concentration series, at 5 µM",-5.77% and 15.9%
same,inhibition,[15]; at 0.5 µM,-9.48% (inactive) and -15.9% (inactive)
same,inhibition,"[15]; cisplatin combination, at 0.5 µM",-0.569% and -16.9%
same,inhibition,"[15]; cisplatin combination, at 5 µM",-138% and -1.29%
same,inhibition,"[15]; measured here: BGB IC40 combination 0.05 uM, at 0.05 µM",-26.7% and -17.1%
same,inhibition,"[15]; single agent, at 5 µM",-8.38% and 9.97%
same,inhibition,[16]; at 0.5 µM,-8.55% (inactive) and -27.8% (inactive)
same,inhibition,"[16]; cisplatin combo, at 5 µM",7.25% and -23.2%
same,inhibition,"[16]; measured here: BGB IC40 combination, at 0.05 µM",-14% and -29.5%
same,inhibition,[16]; [21],4.17% and -12.7%
same,inhibition,"[16]; single agent, at 5 µM",-2.65% and -61.4%
same,inhibition,[17]; at 0.5 µM,-24.2% (inactive) and -17.6% (inactive)
same,inhibition,[17]; [19],-40% and -29.3%
same,inhibition,[17]; [20],-18.2% and -11.8%
same,inhibition,"[17]; single agent, at 0.05 µM",-24.2% and 17.5%
same,inhibition,"[17]; single agent, at 5 µM",9.21% and -20.7%
